{"source": "PubChem BioAssay AID463212", "about": "(Sanford-Burnham Center for Chemical Genomics, 2010)", "note": "Hit rate of the full screen: of about 330,000 compounds, about 4,400 (1.3%) were called active.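 How the source made its calls: active means growth inhibition of the mutant yeast at or above 50%; inactive means the rest.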 What follows is part of a selection rich in actives, with near analogues and random picks from the rest."}
{"assay": "growth inhibitors of tim23-1 mutant yeast, primary screen, luminescence, uHTS (AID 463212);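 further: temperature-sensitive mutant grown at 25 °C; plate controls were DMSO-treated mutant yeast for no effect and medium wells lacking yeast for full effect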", "conditions": "S. cerevisiae tim23-1 growth, BacTiter-Glo luminescence, 24 h; at 20 µM; active compounds read high"}
{"smiles": "COc1ccc(NC(=O)/C(Cl)=C(/Cl)S(=O)Cc2ccc(C)cc2)cn1", "note": "(stereo unspecified)", "inhibition": "67% (active)"}
{"smiles": "Cc1cc(C)cc(NC(=O)C2CCCN2S(=O)(=O)c2cccc3cccnc23)c1", "note": "(stereo unspecified)", "inhibition": "47.9% (inactive)"}
{"smiles": "CC1C(=O)C(C)C(c2ccc(O)cc2)NC1c1ccc(O)cc1", "note": "(stereo unspecified)", "inhibition": "0.501% (inactive)"}
{"smiles": "CCOC(=O)Cc1ncccc1C(=O)Nc1ccc(OC)cc1", "inhibition": "-4.31% (inactive)"}
{"smiles": "COc1ccc(CCNC(=O)CCCCCNC(=O)N2CCn3c2nc2ccccc23)cc1OC", "inhibition": "15% (inactive)"}
{"smiles": "O=C(Nc1ccc2oc(-c3ccccc3F)nc2c1)c1ccco1", "inhibition": "57.8% (active)"}
{"smiles": "CC(=O)Nc1ccc(Nc2cc(C)nc(Nc3ccc(NC(C)=O)cc3)n2)cc1", "inhibition": "8.84% (inactive)"}
{"smiles": "O=C(c1cc2ccccc2o1)N1CCN(Cc2ccccc2)CC1", "inhibition": "12.6% (inactive)"}
{"smiles": "Cc1cc(Nc2ccc(Br)cc2)nc2ccccc12", "inhibition": "55.5% (active)"}
{"smiles": "Oc1ccc2ccccc2c1C=Nc1ccccc1", "inhibition": "53.2% (active)"}
{"smiles": "Cc1cccc(C)c1NC(=O)C(Cl)C(=O)c1ccccc1", "note": "(stereo unspecified)", "inhibition": "80.7% (active)"}
{"smiles": "COCCOCCn1cnc2ccccc21", "inhibition": "2.15% (inactive)"}
{"smiles": "COc1cc(N2C(=O)CSC2=S)cc(OC)c1OC", "inhibition": "23.9% (inactive)"}
{"smiles": "CCOc1ccc(C(=O)CCC(=O)Nc2ccncc2)cc1", "inhibition": "11.8% (inactive)"}
{"smiles": "Cc1cccc(N(C)C(=O)c2cc(S(=O)(=O)N3CCCCC3)c[nH]2)c1", "inhibition": "23.4% (inactive)"}
{"smiles": "CCCc1cc(=O)[nH]c(SCC(=O)OCc2ccccc2)n1", "inhibition": "6.03% (inactive)"}
{"smiles": "Cc1ccc(C)c(OCc2cc(C(=O)N3CCN(c4cnccn4)CC3)no2)c1", "inhibition": "23.9% (inactive)"}
{"smiles": "COC(=O)c1cc2occc2n1Cc1nc(-c2ccccc2C)oc1C", "inhibition": "4.08% (inactive)"}
{"smiles": "CC(CC(=O)N1CCN(S(=O)(=O)c2ccccc2)CC1)n1cncn1", "note": "(stereo unspecified)", "inhibition": "7.53% (inactive)"}
{"smiles": "Cc1cccc(C)c1NC(=O)C(c1ccccc1)N1CC(=O)Nc2ccccc21", "note": "(stereo unspecified)", "inhibition": "21.3% (inactive)"}
{"smiles": "Cc1ccccc1Nc1nc(-c2cccnc2)cs1", "inhibition": "33.4% (inactive)"}
{"smiles": "CCOc1ccc(N/C(N)=N/c2nc(C)c(C)c(=O)[nH]2)cc1", "inhibition": "12.2% (inactive)"}
{"smiles": "Cc1ccc(-n2c(SCC(=O)N/N=C/C=C/c3ccccc3[N+](=O)[O-])nc3ccccc3c2=O)cc1", "inhibition": "12.1% (inactive)"}
{"smiles": "O=c1oc(-c2ccccc2NS(=O)(=O)c2ccc(Cl)cc2)nc2ccccc12", "inhibition": "59.8% (active)"}
{"smiles": "COc1cc2c(cc1OC)C(/C=C/c1ccco1)=NCC2", "inhibition": "-9.38% (inactive)"}
{"smiles": "C=CCn1nc(-c2ccccc2)c2c(C)onc2c1=O", "inhibition": "6.39% (inactive)"}
{"smiles": "N#Cc1ccccc1S(=O)(=O)N1CCN(Cc2c(O)ccc3ccccc23)CC1", "inhibition": "21.3% (inactive)"}
{"smiles": "COc1cc(/C=N/Nc2nc3ccccc3s2)ccc1O", "inhibition": "51.9% (active)"}
{"smiles": "Cc1ccccc1NC(=O)COc1cccc2c1CCNC2=O", "inhibition": "12.3% (inactive)"}
{"smiles": "Cc1ccc(C(=O)/C=C/c2c(C)nn(-c3ccccc3)c2Cl)cc1", "inhibition": "36.5% (inactive)"}
{"smiles": "CC(C)CC(=O)N1CCN(Cc2ccccc2Br)CC1", "inhibition": "1.68% (inactive)"}
{"smiles": "Cc1nn(CC(=O)Nc2nc3ccccc3s2)c(C)c1[N+](=O)[O-]", "inhibition": "69.8% (active)"}
{"smiles": "COc1ccc(CCNC(=O)c2cnc(Cl)c(Cl)c2)cc1", "inhibition": "1.06% (inactive)"}
{"smiles": "Cc1ccc(C(C[N+](=O)[O-])c2c(C)cc3ccccn23)cc1", "note": "(stereo unspecified)", "inhibition": "48.5% (inactive)"}
{"smiles": "O=C(c1cc(-c2ccc(O)cc2)on1)N1CCOCC1", "inhibition": "12.7% (inactive)"}
{"smiles": "COC(=O)c1ccc2c(C(C)(C)O)c(C(C)(C)O)[nH]c2c1", "inhibition": "5.76% (inactive)"}
{"smiles": "O=C(N/N=C/c1cc2c(cc1Br)OCO2)C1COc2ccccc2O1", "note": "(stereo unspecified)", "inhibition": "22.2% (inactive)"}
{"smiles": "c1ccc(-c2nnc(N3CCOCC3)c3ccccc23)cc1", "inhibition": "-18.2% (inactive)"}
{"smiles": "COc1ccc(-c2cc3ncccc3cn2)cc1", "inhibition": "9.46% (inactive)"}
{"smiles": "C(=N\\Nc1ccc2ccccc2n1)/c1ccc2c(c1)OCO2", "inhibition": "18.7% (inactive)"}
{"smiles": "CC(Oc1cccc(NC(=O)c2cccs2)c1)C(=O)c1ccccc1", "note": "(stereo unspecified)", "inhibition": "34.3% (inactive)"}
{"smiles": "COc1ccc(Cn2c(=S)[nH]c3cc(C(=O)NCCCN4CCOCC4)ccc3c2=O)cc1", "inhibition": "18% (inactive)"}
{"smiles": "COc1cc(OC)c(NS(=O)(=O)c2cn(C)cn2)cc1Cl", "inhibition": "-16.4% (inactive)"}
{"smiles": "CCC(C)(C)n1nnnc1CN1CCN(c2nc3ccc(C)cc3cc2C#N)CC1", "inhibition": "40.5% (inactive)"}
{"smiles": "COc1ccccc1C1=CC(=O)C[C@H](c2ccc(F)cc2)C1", "inhibition": "35.3% (inactive)"}
{"smiles": "CC(=O)N1N=C(c2ccncc2)OC1(Cc1ccccc1)Cc1ccccc1", "inhibition": "52.9% (active)"}
{"smiles": "O=C(NCCSc1ncc(-c2ccccc2)[nH]1)c1ccco1", "inhibition": "-8.72% (inactive)"}
{"smiles": "O=S(=O)(Nc1cccc(-n2cnnn2)c1)c1cnc(Cl)c(Cl)c1", "inhibition": "-3.26% (inactive)"}
{"smiles": "COc1ccc(CCNC(=O)CN(c2ccccc2)S(C)(=O)=O)cc1", "inhibition": "10.1% (inactive)"}
{"smiles": "CCSC1=C(C#N)C(=O)n2c1cc1c2CCCC1", "inhibition": "58% (active)"}
{"smiles": "Cc1ccc(C2=C/C(=C\\c3cccnc3)C(=O)O2)cc1", "inhibition": "33.4% (inactive)"}
{"smiles": "O=C(c1ccccc1)c1cccn1CC(=O)N1CCN(c2ccc(F)cc2)CC1", "inhibition": "17.4% (inactive)"}
{"smiles": "COC(C[C@H](O)CC(=O)[C@@H](C)OCc1ccccc1)OC", "inhibition": "8.93% (inactive)"}
{"smiles": "CN(C(=O)COC(=O)CNC(=O)C12CC3CC(CC(C3)C1)C2)c1ccccc1", "inhibition": "3.66% (inactive)"}
{"smiles": "CN(CC(=O)Nc1ccccc1[N+](=O)[O-])Cc1ccc(Br)cc1", "inhibition": "1.11% (inactive)"}
{"smiles": "C/C(=N/NC(=O)c1cc(Cl)ccc1O)C12CC3CC(CC(C3)C1)C2", "inhibition": "54.5% (active)"}
{"smiles": "COc1ccc(C(=O)C(C)OC(=O)c2cccc(S(=O)(=O)Nc3c(C)n(C)n(-c4ccccc4)c3=O)c2)cc1", "note": "(stereo unspecified)", "inhibition": "15.2% (inactive)"}
{"smiles": "Cc1nnc(SCC(=O)N(C(C)C)C(C)C)nc1C", "inhibition": "8.73% (inactive)"}
{"smiles": "O=C(CNc1cccc(S(=O)(=O)N2CCCCC2)c1)Nc1ccccc1F", "inhibition": "14.8% (inactive)"}
{"smiles": "CC(C)NC(=O)/C(C#N)=C\\c1ccc(N(C)C)c(Br)c1", "inhibition": "61% (active)"}
{"smiles": "O=C(COC(=O)C1CCCO1)Nc1nc(-c2ccc(F)cc2)cs1", "note": "(stereo unspecified)", "inhibition": "11.2% (inactive)"}
